# PubChem BioAssay (NCI)
# This is part of a sample that, as a whole, favours compounds with a hit. Of some 83,000 tested, about 20% had one in any assay.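 Assay: single dose, 48 h. Readout: percent growth (0 = no net growth; negative = cell death). Active: <10.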 A number with no mark means an inactive call. Activity calls are given as the source filed them.
# Columns and labels:
# Experiment in all cases: NCI-60 one-dose screen, 48 h (100 = growth as untreated, 0 = no growth, -100 = all killed)
# Details in all cases: 10 µM
# [1] = system: HT29 colon
# [2] = system: SNB-19 CNS
# [3] = system: U251 CNS
# [4] = system: PC-3 prostate
# [5] = system: SK-MEL-5 melanoma
# [6] = system: UACC-62 melanoma
# [7] = system: LOX IMVI melanoma
# [8] = system: SK-MEL-28 melanoma
# [9] = system: SK-MEL-2 melanoma
SMILES,growth [1],growth [2],growth [3],growth [4],growth [5],growth [6],growth [7],growth [8],growth [9]
O=C1/C(=C/c2ccc([N+](=O)[O-])o2)Oc2ccccc21,-15.3% (active),89.4%,47.5%,42.8%,55.7%,-55% (active),-60.7% (active),21.5%,17.2%
COc1ccc(-c2ccc(-c3ccc(C(=N)N)cn3)o2)cc1,14.1%,91.5%,76.3%,68.3%,72.3%,89.7%,,86.5%,99.5%
COc1ccc(S(=O)(=O)Nc2c(/C=C\c3cc(OC)c(OC)c(OC)c3)ccc(OC)c2O)cc1,11.7%,48.5%,6.01% (active),30.5%,-17% (active),38.6%,15.5%,58.2%,3.84% (active)
Cc1cccc2c1O/C(=C\c1ccc([N+](=O)[O-])o1)C2=O,-67.4% (active),44.2%,-19.7% (active),-36.3% (active),-83.5% (active),-58.9% (active),,-56.6% (active),-62.8% (active)
CCCC#CCN(CC)CC,104%,100%,91.2%,86%,104%,99.1%,102%,108%,114%
Cn1c(N)c(N=Nc2ccc(S(=O)(=O)Nc3nccs3)cc2)c(=O)n(C)c1=O,107%,,99.2%,90.5%,104%,106%,89.4%,112%,92.4%
CCN(CC)CCCC(C)Nc1nc(-c2ccc(OC)cc2)nc2cc(Cl)ccc12 (centres undefined),27.9%,74.6%,57%,48.4%,0.434% (active),-46.9% (active),32.8%,-70% (active),98.2%
CCC(=O)N1C/C(=C/c2ccc(OC)cc2)C(=O)/C(=C/c2ccc(OC)cc2)C1,-35.5% (active),68.2%,4.41% (active),16.2%,15.7%,27.3%,-58.7% (active),19.2%,82.3%
O=C1/C(=C\c2ccccc2)CN(C(=O)c2ccccc2F)C/C1=C\c1ccccc1,-46.7% (active),51%,-36% (active),8.54% (active),-48.6% (active),-17.4% (active),-86% (active),-56.7% (active),54.8%
Nc1c(C(=O)Nc2cccc(Br)c2)sc2nc3c(cc12)C(O)CCC3 (centres undefined),5.13% (active),62.2%,19.3%,23%,31.6%,48.9%,46.2%,63.2%,58.7%
O=C(Nc1cccc(-n2cc(-c3ccncc3)c(-c3ccc(O)c(Cl)c3)n2)c1)Nc1ccc(Cl)c(Cl)c1,37.8%,38.2%,-70.9% (active),-7.87% (active),-47% (active),-43% (active),-34.4% (active),-21.5% (active),
CCN(CCCCCCCCCCN1CC(=O)N(CCCCCCCCCCN(CC)Cc2ccccc2OC)CC1=O)Cc1ccccc1OC,-57.8% (active),-20% (active),-71.1% (active),-40.9% (active),-100% (active),-80.5% (active),-86.6% (active),,-60.6% (active)
CC1=C(N2CCOCC2)C(N2CCOCC2)=C(C)C(=O)C1=O,111%,103%,101%,104%,99.2%,109%,101%,106%,
O=C(Nc1ccc(CO)cc1)c1ccccc1Nc1ccnc(C(F)(F)F)c1,109%,106%,95.4%,99.5%,107%,95.4%,92.2%,101%,123%
Cc1ccc(C(=O)Nc2cccc(F)c2)cc1NC(=O)C1(c2ncnc3[nH]ccc23)CC1,52.5%,120%,93.6%,92.2%,74.3%,54.5%,42.1%,83.3%,14.5%
O=C(O)CN1C(=O)c2cccc3cccc(c23)C1=O,100%,99.2%,97.4%,104%,106%,100%,98.6%,109%,111%
CC(=O)N(C)c1ccc(Nc2ccc(Nc3ccc(N(C)C(C)=O)cc3)c3c2C(=O)c2ccccc2C3=O)cc1,68.6%,88.4%,77.3%,38.3%,79%,88.8%,55%,106%,82.8%
COc1ccc2c(c1)N(CCO)C1=C(C(=O)OC1)C2c1cc(OC)c(OC)c(OC)c1 (centres undefined),-4.82% (active),19.1%,9.9% (active),21.9%,-24.7% (active),8.69% (active),25.1%,65.6%,
CNc1ncc(-c2ccc(C(F)(F)F)cc2)c(NC2CCCCCC2)n1,56.8%,85.2%,58.9%,61.8%,74.8%,89.9%,85.8%,88%,
O=C(/C(=C/c1ccccc1)CN1CCCCC1)c1ccccc1,-30.6% (active),45.9%,-22.7% (active),-9.65% (active),-86% (active),-67% (active),-75.1% (active),-63% (active),-67% (active)
COc1ccc(OC)c(/C=C/c2nc(SC)n(-c3ccc(Cl)cc3)n2)c1,90.3%,81.4%,78.1%,38.9%,53.4%,49.5%,83.3%,85.1%,88.5%
Nc1c(C(=O)Nc2ccccc2)sc2nc3c(cc12)CCCC3,10.1%,64%,21.7%,25.4%,31.8%,47.8%,53.3%,56%,51.5%
O=C1ON=[N+](c2ccc(Cc3ccc([N+]4=NOC(=O)C4CN4CCOCC4)cc3)cc2)C1CN1CCOCC1 (centres undefined),89.7%,86.5%,62.8%,56.5%,53.2%,53.4%,65%,74.9%,78.6%
Fc1ccc2nc(-c3nc(-c4ccccc4)n4ccccc34)[nH]c2c1,-52.6% (active),-36.5% (active),-67% (active),-71% (active),4% (active),3.95% (active),15.2%,-9.19% (active),-30.3% (active)
ClCC#CCSc1ncnc2c1ncn2CC#CCCl,17.7%,13.2%,0.284% (active),32.3%,9.62% (active),19.2%,-35.5% (active),39.5%,41.1%
COc1cc(Cl)cc(-c2nn(-c3cccc(NC(=O)c4ccc(Cl)c(Cl)c4)c3)cc2-c2ccncc2)c1,56.4%,71.6%,64.1%,34%,78.5%,75.4%,72.8%,87.7%,78.4%
CN(CCc1ccccn1)c1ccccc1,102%,102%,96.4%,101%,103%,98%,102%,101%,101%
CCCCC/C=C/C(=O)CCc1ccc(O)c(OC)c1,93.1%,87.1%,79.6%,55.8%,97.7%,83.1%,23.7%,95.8%,121%
